ELG1 genotoxic: induces genotoxicity in HEK293T cells with luciferase-tagged ELG1. 330,000 compounds, 1.3% hits. HEK293T ELG1-luciferase reporter, luminescence, 16 h. Potency, µM (series often up to 46 µM), for inactives: at the highest dose activity change, positive = activation, usual class: activators; also: % of control where 0% means no effect; nearly all actives have a fitted effect of over 60% in size
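Quantitative HTS format in 1536-well plates. HEK293T ELG1-luciferase reporter cells receive test compound and are incubated 16 hr at 37 °C, 5% CO2; ONE-Glo added, 30 min room temperature, then luminescence read.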
ELG1 repair inh: ELG1-dependent DNA repair inhibition; Potency, µM (series often up to 46.1 µM), inactives show top-dose activity change, negative = inhibition, most hits filed as inhibitors; HEK293T ELG1-luciferase reporter, luminescence, 16 h; DNA damage induced by 5-fluorouridine; 330,000 compounds, 2.3% hits; also: % is scaled to controls: 0 for no effect and ±100 for the full control effect; nearly all actives have a fitted effect of over 55% in size
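Step one: seed 2,000 cells per well. Step two: pin-transfer compound or DMSO alongside 5-fluorouridine. Step three: incubate 16 hr, 37 °C, 5% CO2. Step four: add ONE-Glo, wait 30 min, read luminescence.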
SMN2 splice up: enhancers of SMN2 splice variant expression; Potency, µM (highest dose often 46.1 µM), inactives show at the highest dose activity change, positive = activation, usual class: activators; HEK293 SMN2-luciferase splicing reporter, luminescence, 30-36 h; 210,000 compounds, 2.8% hits; also: % of control where 0% means no effect; nearly all actives have a fitted effect of over 55% in size
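HEK293 cells carry an SMN2 […]–luciferase reporter in which exon 7 inclusion puts luciferase in frame. Cells were plated 10-12 h before compound addition, then incubated 30-36 h at 37C. ONE-Glo luminescence was read; sodium butyrate at 4.5 mM final served as control.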
FLuc modulator: firefly luciferase modulation, counter-screen for miR-21 project | P08659 | purified FLuc, Km substrates, luminescence inhibition | Potency, µM (titrated, usually from 57.5 µM), for the others: at the top dose activity change, negative = inhibition, most hits filed as inhibitors | 360,000 compounds, 6.9% hits | AID 588342;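 also: plate controls were vehicle for no effect and reference inhibitor for full effect; nearly all actives have a fitted effect of over 55% in size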
Target sequence (P08659 whole entry, looked up): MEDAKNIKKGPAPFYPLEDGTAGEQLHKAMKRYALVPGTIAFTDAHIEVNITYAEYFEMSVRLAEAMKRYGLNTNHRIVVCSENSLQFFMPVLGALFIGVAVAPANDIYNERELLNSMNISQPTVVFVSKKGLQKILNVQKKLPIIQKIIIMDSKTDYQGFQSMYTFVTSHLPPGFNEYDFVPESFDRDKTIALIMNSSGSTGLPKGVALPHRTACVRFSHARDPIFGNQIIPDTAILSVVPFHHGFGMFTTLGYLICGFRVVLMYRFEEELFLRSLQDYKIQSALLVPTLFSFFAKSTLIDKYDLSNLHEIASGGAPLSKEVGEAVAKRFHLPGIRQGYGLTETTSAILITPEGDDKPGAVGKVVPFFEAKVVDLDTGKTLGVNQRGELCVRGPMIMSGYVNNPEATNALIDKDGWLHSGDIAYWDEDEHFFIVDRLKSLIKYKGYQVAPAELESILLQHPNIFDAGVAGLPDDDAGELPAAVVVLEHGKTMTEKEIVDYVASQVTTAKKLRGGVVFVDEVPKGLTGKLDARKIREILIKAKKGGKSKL
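Biochemical qHTS of compounds, final roughly 60 µM downward over six points, against 10 nM purified firefly luciferase using Km concentrations of substrates (10 uM D-luciferin, 10 uM ATP) in Tris acetate pH 7.5 buffer; luminescence output.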
NPC1 prom act: activators of NPC1 promoter | Huh7 NPC1 promoter luciferase reporter, 24 h | Potency, µM (titrated, usually from 9.22 µM), without a hit: top-dose activation, most hits filed as activators | 320,000 compounds, 2.4% hits | AID 485313; also: % of control where 0% means no effect; nearly all actives have a fitted effect of over 60% in size
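Stably transfected Huh7 (NPC1 promoter→luciferase), 1500 cells/well in Opti-MEM + 10% FBS, 2 h settle, then compound 24 h at 37 °C. Luminescence after 10 min with Amplite reagent.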
Rab9 promoter act: activates the Rab9 promoter; Huh7 Rab9 promoter-luciferase reporter, luminescence, 24 h; Potency, µM (highest dose often 9.22 µM), inactives show top-dose activation, negative = inhibition, hits mostly activators; 320,000 compounds, 2.8% hits; also: % of control where 0% means no effect; nearly all actives have a fitted effect of over 60% in size
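Huh7 cells stably carrying a Rab9 promoter-luciferase reporter, 1500 cells per well in OP-MEM I with 10% FBS, treated with compound 24 hours at 37C. Luciferase activity read by luminescence after 10 minutes with Amplite reagent.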
Starred values were filed as active, the others as inactive; ? = inconclusive; nt = no result shown; [ ] = dose if it differs, or a comment. The list is not random: actives were taken first. Their share in the collection is about 9.3%. Calls follow the shape of the dose curve; as a rule, active = well fitted curve in the direction sought with a large enough effect; inconclusive = small, poorly fitted or top-dose-only effect, or another doubt; inactive = no such curve, though single readings can be large; an effect the other way counts as inactive or inconclusive. Potency is read from the fitted curve at half-maximal effect.

SMILES	ELG1 genotoxic	ELG1 repair inh	SMN2 splice up	FLuc modulator	NPC1 prom act	Rab9 promoter act
COc1ccc(N2CCN(c3ncnc4c3cnn4-c3ccc(C)c(Cl)c3)CC2)cc1	nt	nt	nt	5%	nt	nt
CC(=O)Oc1ccc(C(=O)Cc2ccc3ccccc3n2)c(O)c1C	?	?	?	5.4µM*	?	?
CCOC(=O)c1c(N)sc2c1CCC(CC)C2 (configuration not stated)	8%	13%	-15%	?	-1%	-2%
Cc1cc(C)nc(NS(=O)(=O)c2ccc(NC(=O)COc3ccc(C(C)(C)C)cc3)cc2)n1	nt	nt	-9%	11µM*	nt	nt
CCOC(=O)c1ccc2[nH]c3c(c2c1)CCCC3	23µM*	?	nt	11µM*	2.8µM*	?
CCS(=O)(=O)C1=NSC2=NC(=O)/C(=C\c3ccc(OC(=O)c4ccco4)c(OC)c3)C(=N)N21	3%	3%	nt	21µM*	-5%	2%
Cc1cc(C)c2oc(C(=O)Nc3ccc(S(=O)(=O)N4CCCCC4)cc3)cc(=O)c2c1	nt	nt	-5%	0%	nt	nt
COc1ccc(Cc2nc(-c3ccccc3)no2)cc1	16µM*	?	?	15µM*	?	?
Cc1cc(/C=C2\SC(=S)N(Cc3ccco3)C2=O)c(C)n1-c1ccccc1	5.2µM*	?	nt	3µM*	?	3.5µM*
O=C1ON=C(c2ccccc2)/C1=C/c1ccc(OS(=O)(=O)c2ccccc2)cc1	2%	16%	-17%	-19%	1%	-1%
Cc1ccc2nc(N(CCN3CCOCC3)C(=O)CCS(=O)(=O)c3ccccc3)sc2c1	?	?	nt	-2%	?	?
COc1ccc(C(=O)CC(=O)c2ccc(C(C)(C)C)cc2)cc1	nt	nt	-11%	nt	nt	nt
Cc1ccc(Cn2ncc(Cl)c(Cl)c2=O)cc1	-16%	?	?	0%	-14%	-7%
O=C(Nn1c(SCc2cccc([N+](=O)[O-])c2)nc2ccccc2c1=O)c1ccccc1	14%	?	?	?	-2%	20%
COc1cccc(Nc2nc(C)nc3c2oc2ccccc23)c1	-10%	-7%	nt	?	-7%	-2%
O=C(CSC1=NS(=O)(=O)c2ccccc2N1)N1CCCCC1	2%	?	nt	-19%	1%	-2%
CCOC(=O)c1ccccc1NC(=O)C(=O)Nc1ccc2nc3n(c(=O)c2c1)CCCCC3	nt	nt	13%	-3%	nt	nt
CCCc1nc2oc3c(NCC(C)O)ncnc3c2c2c1CCCC2 (configuration not stated)	-5%	23µM*	nt	-17%	14%	1%
CC(=O)Nc1ccc(C(=O)OCc2ccc(Br)cc2)cc1	5%	12%	-8%	-16%	2%	-1%
COc1ccc2nc(-c3ccccc3)[nH]c2c1	1.3µM*	?	6.3µM*	2.1µM*	2.8µM*	1.6µM*
CN1/C(=C\C(=O)c2cccc([N+](=O)[O-])c2)Sc2ccccc21	9.2µM*	?	nt	1.3µM*	1.3µM*	2µM*
COc1ccc(-n2nc(C(=O)NCC(=O)NCCCN3CC(C)CC(C)C3)c3ccccc3c2=O)cc1OC (configuration not stated)	-2%	6%	nt	1%	1%	-6%
O=C(O)/C=C/c1ccc(S(=O)(=O)Nc2ccccc2C(=O)Nc2ccc(F)cc2)cc1	8%	11%	nt	12µM*	-1%	2%
CC(=O)c1cccc(NC(=O)COC(=O)c2cccs2)c1	6%	-3%	2%	?	-20%	3%
O=C(O)CC[C@]1(C(=O)O)CCC(=O)c2ccccc21	nt	nt	2%[9.22 µM]	nt	nt	nt
SMILES	ELG1 genotoxic	ELG1 repair inh	SMN2 splice up	FLuc modulator	NPC1 prom act	Rab9 promoter act
O=c1[nH]c(N/N=C/c2cc3c(cc2[N+](=O)[O-])OCO3)nc2ccccc12	4%	10%	nt	-2%	4%	-2%
CN([C@@H](Cc1ccc(OS(=O)(=O)c2cccc3cnccc23)cc1)C(=O)N1CCN(c2ccccc2)CC1)S(=O)(=O)c1cccc2cnccc12	-9%	9.2µM*	-30%	3%	-5%	-4%
N#Cc1ccc(C(=O)N2CCN(c3ncccn3)CC2)cc1	-1%	-1%	nt	-1%	-3%	1%[1.84 µM]
CCOC(=O)C1(CCOc2ccccc2)CCN(Cc2cccc(OC)c2OC)CC1	-1%	12µM*	nt	-10%	-5%	-7%
CCOc1ccc(CNC(=O)c2ccc3c(c2)sc2nc(-c4ccccc4)cn23)cc1	nt	nt	nt	-3%	nt	nt
CC(C)NC(=O)c1cc2c(s1)CCCC2	10%	?	-17%	?	-2%	-5%
Cc1nnc(SCC(=O)Nc2cccnc2Cl)s1	-1%	-3%	nt	7%	0%	-1%
CN(C)S(=O)(=O)c1ccc(C(=O)Nc2nc3ccccc3[nH]2)cc1	?	?	11µM*	?	?	?
O=C(/C=C/c1cccs1)Nc1ccc([N+](=O)[O-])cc1	11%	-5%	?	?	23%	?
Nc1nc(SCC(=O)Nc2ccccc2Sc2ccccc2)n[nH]1	-5%	8%	7%	0%	2%	-6%
COc1ccc(CCn2c(=N)c(C(=O)NCc3ccco3)cc3c(=O)n4ccccc4nc32)cc1	-2%	16µM*	-18%	-12%	5%	4%
Cc1cccc(OCc2nc3ccccc3c(=O)n2N)c1	?	?	?	17µM*	?	?
CCc1ccccc1NC(=O)CCC(=O)N1CC(C)Oc2ccc(C)cc21 (configuration not stated)	nt	nt	nt	1%	nt	nt
COc1cccc(NC(=O)CN(c2ccccc2OC)S(=O)(=O)c2cccs2)c1	-7%	21µM*	nt	nt	-4%	-4%
Cc1ccc(C(=O)ONc2ccc(N=O)cc2)cc1	-3%	14%	-8%	0.03µM*	1%	-1%
CS(=O)(=O)N1CCC2(CCCN(C(=O)Nc3ccccc3)C2)CC1	nt	nt	1%	nt	nt	nt
O=C(NCCc1ccccc1)c1nc(-c2cccs2)no1	?	?	14µM*	13µM*	?	5.6µM*
Cc1cccc(Cn2c(=O)n(-c3ccc(Cl)c(Cl)c3)c(=O)c3c(C)c(C)sc32)c1	nt	nt	-14%	-3%	nt	nt
CCN(CC(=O)Nc1ccccc1C(=O)Nc1ccccc1)Cc1nc2ccccc2c(=O)[nH]1	-12%	10µM*	13%	1%	-3%	-4%
CC(NC(=O)[C@H](C)NC(=O)[C@@H]1CSC2c3ccccc3C(=O)N21)c1ccccc1 (some centres not stated)	-1%	0%	nt	-3%	-4%	2%
C/C(=N\O)C1CCCCC1	1%	-24%	nt	-1%	-8%	2%
COC(=O)c1sc(NC(=O)CSc2nnnn2C)nc1C	15µM*	?	nt	17µM*	2.2µM*	2µM*
